Results as given in ChEMBL document CHEMBL5308504, “Tm Shift (DSF) assay results for EUbOPEN Chemogenomics Library” (2023).
Several values for one entry are separate records, joined by “and”; a condition that tells them apart may be missing. Identical values can stand only once.

Experiments:
Conditions in all cases: Compound concentration 20.0 uM, Protein concentration 2.0 uM, Result type QC Liability
[1] = biological target: Tyrosine-protein kinase ABL1 (Homo sapiens) (UniProt P00519)
[2] = biological target: Cyclin-dependent kinase 2 (Homo sapiens) (UniProt P24941)
[3] = biological target: Casein kinase I isoform delta (Homo sapiens) (UniProt P48730)
Chain of Casein kinase I isoform delta (Homo sapiens) (P48730 whole entry, looked up, canonical isoform): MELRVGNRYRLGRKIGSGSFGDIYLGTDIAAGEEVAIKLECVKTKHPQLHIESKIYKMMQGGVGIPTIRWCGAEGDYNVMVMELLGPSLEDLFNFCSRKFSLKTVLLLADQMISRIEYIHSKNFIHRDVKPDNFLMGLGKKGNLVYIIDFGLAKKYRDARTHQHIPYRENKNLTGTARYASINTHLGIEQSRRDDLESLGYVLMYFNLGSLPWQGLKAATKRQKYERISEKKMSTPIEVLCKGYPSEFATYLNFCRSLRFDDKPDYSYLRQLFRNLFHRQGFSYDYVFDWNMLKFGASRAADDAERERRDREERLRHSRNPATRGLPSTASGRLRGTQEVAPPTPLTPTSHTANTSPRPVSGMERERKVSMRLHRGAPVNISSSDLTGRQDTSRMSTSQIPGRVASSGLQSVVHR

[4] = biological target: Glycogen synthase kinase-3 beta (Homo sapiens) (UniProt P49841)
Chain of Glycogen synthase kinase-3 beta (Homo sapiens) (P49841 whole entry, looked up): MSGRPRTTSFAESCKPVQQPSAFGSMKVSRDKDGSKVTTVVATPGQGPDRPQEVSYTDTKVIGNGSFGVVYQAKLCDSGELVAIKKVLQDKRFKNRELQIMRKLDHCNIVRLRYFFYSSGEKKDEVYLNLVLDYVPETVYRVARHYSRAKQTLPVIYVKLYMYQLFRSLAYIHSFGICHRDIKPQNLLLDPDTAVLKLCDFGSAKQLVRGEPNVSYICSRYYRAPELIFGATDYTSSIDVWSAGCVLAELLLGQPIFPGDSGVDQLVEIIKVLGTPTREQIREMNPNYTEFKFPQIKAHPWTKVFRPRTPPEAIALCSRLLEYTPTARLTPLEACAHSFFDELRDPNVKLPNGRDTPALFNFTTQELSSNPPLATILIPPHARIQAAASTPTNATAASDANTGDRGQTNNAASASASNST

[5] = biological target: Mitogen-activated protein kinase 1 (Homo sapiens) (UniProt P28482)
Chain of Mitogen-activated protein kinase 1 (Homo sapiens) (P28482 whole entry): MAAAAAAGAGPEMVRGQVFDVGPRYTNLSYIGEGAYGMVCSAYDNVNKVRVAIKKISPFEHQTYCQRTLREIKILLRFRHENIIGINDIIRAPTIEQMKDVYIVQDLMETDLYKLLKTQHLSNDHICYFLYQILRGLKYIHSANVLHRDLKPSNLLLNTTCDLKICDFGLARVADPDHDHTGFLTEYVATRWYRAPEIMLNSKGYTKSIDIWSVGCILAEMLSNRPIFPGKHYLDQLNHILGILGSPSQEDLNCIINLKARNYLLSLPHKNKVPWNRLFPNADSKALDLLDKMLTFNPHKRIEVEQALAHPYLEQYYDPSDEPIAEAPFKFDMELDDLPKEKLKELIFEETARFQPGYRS

[6] = biological target: T1, Aurora kinase A (Homo sapiens) (UniProt O14965)
T1 sequence (whole entry): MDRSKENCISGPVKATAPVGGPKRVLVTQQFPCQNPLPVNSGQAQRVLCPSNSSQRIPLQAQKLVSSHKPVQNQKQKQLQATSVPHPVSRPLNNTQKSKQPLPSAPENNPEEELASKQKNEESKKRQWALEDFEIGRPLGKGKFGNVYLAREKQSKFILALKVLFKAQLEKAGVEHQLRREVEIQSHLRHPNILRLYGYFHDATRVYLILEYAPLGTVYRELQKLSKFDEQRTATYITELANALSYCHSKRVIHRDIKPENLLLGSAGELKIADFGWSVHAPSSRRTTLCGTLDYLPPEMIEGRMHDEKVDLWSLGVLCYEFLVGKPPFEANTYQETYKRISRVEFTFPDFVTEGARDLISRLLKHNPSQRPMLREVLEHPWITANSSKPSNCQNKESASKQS

Chain of Tyrosine-protein kinase ABL1 (Homo sapiens) (P00519 whole entry): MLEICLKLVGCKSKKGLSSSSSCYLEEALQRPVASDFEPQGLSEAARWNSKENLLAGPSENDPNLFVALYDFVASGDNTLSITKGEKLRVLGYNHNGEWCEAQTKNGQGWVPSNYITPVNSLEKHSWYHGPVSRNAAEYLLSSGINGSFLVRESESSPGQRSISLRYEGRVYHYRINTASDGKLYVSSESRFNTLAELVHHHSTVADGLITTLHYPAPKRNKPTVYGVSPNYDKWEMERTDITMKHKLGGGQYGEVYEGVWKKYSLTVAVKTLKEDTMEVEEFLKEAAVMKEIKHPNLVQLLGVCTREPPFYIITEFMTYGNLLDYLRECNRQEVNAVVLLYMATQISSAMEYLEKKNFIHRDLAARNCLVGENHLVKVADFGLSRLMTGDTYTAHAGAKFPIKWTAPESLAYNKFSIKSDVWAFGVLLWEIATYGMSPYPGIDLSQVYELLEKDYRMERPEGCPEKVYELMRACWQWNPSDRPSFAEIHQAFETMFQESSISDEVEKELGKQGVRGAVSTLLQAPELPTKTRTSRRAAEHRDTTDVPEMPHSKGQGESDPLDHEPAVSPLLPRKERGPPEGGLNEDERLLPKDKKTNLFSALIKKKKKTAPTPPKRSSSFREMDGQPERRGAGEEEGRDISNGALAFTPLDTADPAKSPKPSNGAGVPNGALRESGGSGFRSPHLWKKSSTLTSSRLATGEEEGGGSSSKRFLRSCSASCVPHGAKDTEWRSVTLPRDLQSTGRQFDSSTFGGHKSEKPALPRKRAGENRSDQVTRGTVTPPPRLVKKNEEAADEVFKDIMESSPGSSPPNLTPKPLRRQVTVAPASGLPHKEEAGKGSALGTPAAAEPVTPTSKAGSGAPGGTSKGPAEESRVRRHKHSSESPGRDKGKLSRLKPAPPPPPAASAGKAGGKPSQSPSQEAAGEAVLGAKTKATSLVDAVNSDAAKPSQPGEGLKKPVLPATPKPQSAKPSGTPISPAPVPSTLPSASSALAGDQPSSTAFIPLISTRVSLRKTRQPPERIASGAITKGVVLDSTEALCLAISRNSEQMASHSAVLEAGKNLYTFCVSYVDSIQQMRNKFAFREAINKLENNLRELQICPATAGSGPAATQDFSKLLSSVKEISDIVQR

Structure (SMILES)	ΔTm [1]	ΔTm [2]	ΔTm [3]	ΔTm [4]	ΔTm [5]	ΔTm [6]
CCc1ncnc(N2CCN(C(C)=O)CC2)c1C#Cc1ccc(N)nc1	0.27 °C	0.16 °C	1.03 °C	-0.12 °C	0.42 °C	-0.14 °C
CC(C)c1nc2c(c3c1[C@@H](c1ccc(C(F)(F)F)cc1)OC31CCOCC1)[C@@H](O)CC(C)(C)C2	-0.41 °C	0.52 °C	0.25 °C	-1.28 °C	-0.13 °C	-0.38 °C
CC(=O)c1c(C)c2cnc(Nc3ccc(N4CCNCC4)cn3)nc2n(C2CCCC2)c1=O	0.35 °C and -0.02 °C	1.06 °C and 0.93 °C	0.19 °C and 0.01 °C	0.23 °C and 0.63 °C	0.09 °C and 0.31 °C	-0.85 °C and 0.31 °C
COCCN(C)c1ccc(NC(=O)/C=C(\C)c2ccc3ccccc3c2)c(C(=O)O)c1	-1.57 °C	1.03 °C	1.4 °C	2.78 °C	-0.17 °C	1.7 °C
CCNc1ccc(-c2nn(-c3ccccc3C)c3c2C(C)Cc2nc(NC(=O)OC)sc2-3)cn1 (centres undefined)	0.34 °C	0.64 °C	0.19 °C	-0.97 °C	-0.13 °C	1.08 °C
CNc1ncc2cc(-c3ccc(-c4ncccc4F)cc3Cl)c(=O)n(C[C@H]3OC[C@H](N)CO3)c2n1	4.27 °C	1.01 °C	0.79 °C	-0.51 °C	3.43 °C	4.87 °C
CCn1c(-c2nonc2N)nc2ccccc21	0.33 °C	0.64 °C	0.5 °C	4.22 °C	0.41 °C	1.84 °C
Cn1nc(C(=O)NCc2ccc(C(=O)O)cc2)cc1-c1ccc2[nH]ccc2c1	0.76 °C	0.58 °C	0.39 °C	-0.55 °C	0.47 °C	0.09 °C
COc1cc2c(NC3CCN(C(C)C)CC3)nc(C3CCCCC3)nc2cc1OCCCN1CCCC1	0.15 °C	0.9 °C	0.11 °C	-0.55 °C	0.32 °C	0.5 °C
NCCCc1c(C(=O)O)[nH]c2ccc(C(=O)Nc3ccccc3)cc12	0.08 °C	0.25 °C	0.53 °C	-0.39 °C	0.25 °C	-1.5 °C
CCOCCn1cc(C(=O)Nc2ccc(-n3nc(-c4cccnc4)cc3C(F)(F)F)cn2)ccc1=O	0.3 °C	-1.4 °C	0.33 °C	-0.71 °C	-0.58 °C	0.16 °C
CN1CCC(F)(Cn2cnc(-c3ccc(F)cn3)c2-c2ccnc3[nH]ccc23)CC1	0.05 °C	0.48 °C	8.14 °C	-0.54 °C	0.37 °C	-0.98 °C
CC(C)(O)[C@H](F)CN1Cc2cc(NC(=O)c3cnn4cccnc34)c(N3CCOCC3)cc2C1=O	2.02 °C	-0.03 °C	0.59 °C	0.95 °C	0.46 °C	3.04 °C
CC(C)(C)C(=O)NCc1ccc(Cl)c(C(=O)Nc2ncc[nH]2)c1	0.08 °C	0.44 °C	-0.14 °C	0.45 °C	-0.01 °C	-0.18 °C
CC1=C(C(=O)OCCO)[C@@H](c2ccc(C#N)cc2)NC(=O)N1c1cccc(C(F)(F)F)c1	-0.45 °C	-0.38 °C	0.44 °C	-0.19 °C	0.15 °C	-0.11 °C
C[C@H](CCOc1cccc(CC(=O)O)c1)N(Cc1cccc(C(F)(F)F)c1Cl)CC(c1ccccc1)c1ccccc1	0.51 °C	1.5 °C	0.57 °C	-1.07 °C	0.41 °C	-2.31 °C
Cc1cc(Cn2c(N3CC4(CNC4)C3)nc3c(N4CCN(C)CC4)cc(Cl)cc32)cc(C)c1F	0.24 °C	0.83 °C	0.19 °C	0.34 °C	0.58 °C	0.07 °C
CC(C)(C)NC(=O)c1cncn1C1CCN(c2ccc(-c3nnc(C(F)(F)F)o3)cn2)CC1	1.4 °C	0.97 °C	0.21 °C	-0.09 °C	0.18 °C	0.23 °C
CCC(C(=O)Nc1ccc(-c2cc3ccccc3s2)c(C(N)=O)c1)c1nccs1 (centres undefined)	0.88 °C	0.25 °C	0.47 °C	0.69 °C	0.41 °C	0.34 °C
CN(CCCCCCC1=C(c2cc(F)cc(F)c2)CCCc2cc(O)ccc21)CCCCS(=O)(=O)CCCC(F)(F)F	-0.9 °C	-0.47 °C	0.28 °C	0 °C	-9.1 °C	0.84 °C
CCN(CC)C/C=C/C(=O)Nc1cc2c(Nc3ccc(F)c(Cl)c3)ncnc2cc1OCC1CC1	7.73 °C	-0.55 °C	0.34 °C	-0.95 °C	-0.24 °C	1.29 °C
O=C(O)CCn1c2c(c3ccccc31)C[C@H](NS(=O)(=O)c1ccc(F)cc1)CC2	1.15 °C	1.26 °C	0.09 °C	0.24 °C	0.28 °C	-0.02 °C
Cc1ccc(NS(=O)(=O)c2ccc3c(c2)C2C=CCC2C(c2ccc(C(=O)O)cc2)N3)cc1C (centres undefined)	-0.61 °C	1.5 °C	0.36 °C	-1.27 °C	-3.84 °C	-2.29 °C
Cc1nc(Nc2cnn(C3CCNCC3)c2)nc2c1N(C)C(=O)c1cc3ccccc3cc1N2C	2.1 °C	-1.03 °C	0.48 °C	-0.49 °C	0.6 °C	1.73 °C
